Among all 1,000 compounds or so, about 200 (20%) were called active. A selection follows. Measured potencies and affinities stand elsewhere. Unmarked numbers belong to inactive results. Rule as the data show it: active = inhibition above about 55%; inactive = the rest.

Chain of Dual specificity protein phosphatase 3 (Homo sapiens) (P51452 whole entry, looked up): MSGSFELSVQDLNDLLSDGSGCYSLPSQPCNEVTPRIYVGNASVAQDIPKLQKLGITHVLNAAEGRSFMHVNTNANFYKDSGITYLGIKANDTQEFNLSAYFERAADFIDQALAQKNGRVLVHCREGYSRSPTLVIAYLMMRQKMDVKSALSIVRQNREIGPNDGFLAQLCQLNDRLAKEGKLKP

This assay has as its target Dual specificity protein phosphatase 3 (Homo sapiens) (UniProt P51452). In words: VHR1 phosphatase inhibitors, biochemical (AID 1878). The settings on record: recombinant VHR phosphatase, fluorogenic substrate; at 13.3 µM; stronger effect = higher value.
A word on the inhibition: it is the change of the read-out against control, counted positive when it falls. Consider `COc1ccc(-n2nc(C(=O)NCC3CCCO3)c3ccccc3c2=O)cc1` (stereo unspecified), for which the inhibition was -4%. The value for `Cc1ccc(NC(=O)CCNC(=O)c2ccccc2Cl)nc1` was 1.9%; that for `CN(C)S(=O)(=O)c1ccc(C(=O)N2CC(=O)Nc3ccc(F)cc3C2c2ccc(F)cc2)cc1` (stereo unspecified) was 26.6%. Then `Cc1[nH][nH]c(=O)c1C(c1cc(Br)ccc1O)c1c(C)[nH][nH]c1=O`, with 3.3%; and `CCOC(=O)c1sc2nc(C)nc(NCc3ccc(Cl)cc3)c2c1C`, with 0.5%; and `O=C(c1ccc(NC2=NC3CS(=O)(=O)CC3S2)cc1)N(CCO)Cc1ccccc1` (stereo unspecified), with 0.9%. Then `OC(CN1CCC(Cc2ccccc2)CC1)c1ccccc1` (stereo unspecified), with 3.5%; and `O=C(CCC1CCN(Cc2ccc(Cl)cc2)CC1)NC1CC1`, with -8.1%; and `Cn1c(/C=C/c2ccc(Cl)cc2Cl)c([N+](=O)[O-])c(=O)n(C)c1=O`, with 20.2%.

For `COc1cccc(N2CCN(c3ccc4nnc(CCC(=O)Nc5ccc(F)cc5F)n4n3)CC2)c1`, the inhibition was 6.6%.

As for `CCN(CC)c1ccc(NC(=O)CCNS(=O)(=O)c2ccc3c(c2)CCC(=O)N3)c(C)c1`, the inhibition is -13.1%.

On to `Cc1ccc(C(=O)O)cc1-c1ccc(/C=C2\SC(=O)N(CC(=O)Nc3ccccc3)C2=O)o1`, for which the inhibition was 45.6%.

In the case of `CCOC(=O)c1sc(=NC(=O)c2c(F)cccc2F)n(C)c1C`, the inhibition is 26.7%. Then `O=C(Cn1nc(-c2ccccc2)ccc1=O)N1CCCCC1`, with -1.1%; and `O=S(=O)(c1ccccc1)N1CCn2c(nc3ccccc32)C1`, with -0.8%; and `Oc1ccccc1/C=N/Nc1cc(N2CCCC2)nc(N2CCCC2)n1`, with -15.5%. The value for `Cn1c(C(=O)N[C@@H](Cc2ccccc2)C(=O)O)cc2cc(Cl)ccc21` was 3.5%.

As for `CC(C)(C)CN1CCC(Oc2cccc(C(=O)N3CCNC(=O)C3(C)C)c2)CC1`, the inhibition was 6.9%.

`COc1ccc(/C=C2\N=C(C)OC2=O)cc1OC`: the inhibition was -5.7%. The value for `COc1ccc(C(=O)CCC(=O)Nc2ccc(N3CCCCC3)cc2)cc1OC` was -1.2%.

In the case of `Cc1ccc(-n2cccn2)c([C@@H]2C[C@H]3CN(C)C(=O)[C@]34CCCN24)c1`, the inhibition is -6.3%. The value for `CCN(CC)CCNC(=O)Cn1cnc2sc(C)c(S(=O)(=O)N3CC(C)CC(C)C3)c2c1=O` (stereo unspecified) was -8.4%. Then `COc1cc(C(=O)N2CCc3ccccc32)c([N+](=O)[O-])cc1OC`, with 26.5%. Then `CCOC(=O)c1c(C)[nH]c(C)c1S(=O)(=O)NC1CCN(C(=O)OCC)CC1`, with -2%.

Take `COc1cc(C(=O)NCC2(c3ccccc3)CCCC2)ccc1OC(C)C`: the inhibition was -7.1%. For `CCC1CCCCN1CCCNC(=O)CS(=O)Cc1nc(-c2ccc(OC)c(OC)c2)oc1C` (stereo unspecified), the inhibition was 15.7%. Then `COc1ccccc1N1CCN(C2CCCN(Cc3cc(F)cc(F)c3)C2)CC1` (stereo unspecified), with -2.1%; and `CS(=O)(=O)C1=NSC2=NC(=O)/C(=C\c3cccn3-c3ccc(Cl)cc3)C(=N)N21`, with 86.4% (active); and `COc1cccc(-c2nc(CS(=O)(=O)CC(=O)NCCCN3CC(C)CC(C)C3)c(C)o2)c1` (stereo unspecified), with -0.7%.

Regarding `COc1cc(C2Nc3ccccc3NC3=C2C(=O)CC(C)(C)C3)cc(OC)c1OC` (stereo unspecified), the inhibition is -7.9%. Then `CCC(=O)N1c2ccc(S(=O)(=O)NCCc3ccc(C)cc3)cc2CC1C` (stereo unspecified), with 7.9%; and `CCC(=O)NC1=C(Nc2ccc(N)cc2)C(=O)c2ccccc2C1=O`, with -7.2%. As to `COc1cccc(CNC(=O)CCNS(=O)(=O)c2ccc3c(c2)oc(=O)n3C)c1`, the inhibition is -4.6%. The value for `CCC(=O)N1CCN=C1SCc1cccc(F)c1` was 0.5%; that for `CC(Oc1ccc2ccc(=O)oc2c1)C(=O)NC1CC(C)(C)NC(C)(C)C1` (stereo unspecified) was -2.5%; that for `CCCC(CCC)C(=O)NC1CCN(Cc2ccccc2)CC1` was -4.1%. Then `CCCN1CCC(=O)N([C@H](CSc2ccccc2)CC(C)C)CC1`, with -3.5%; and `Cn1cc(Cl)c(C(=O)Nc2nccs2)n1`, with 25.2%; and `COc1cc2ccccc2cc1C(=O)NC(=S)Nc1cccc(C(=O)O)c1`, with 55% (active). The value for `CC(C)(C)CC(=O)Nc1ccc(-c2nnc3n2CCCCC3)cc1` was 27.9%.

As to `CC1CCN(CCNC(=O)C2CCCN(c3ncnc4c3nc3n4CCCCC3)C2)CC1` (stereo unspecified), the inhibition is 7.1%. The value for `O=C(O)CCSC1CC(=O)N(c2ccccc2)C1=O` (stereo unspecified) was 16.8%; that for `O=C(O)c1ccc(Nc2nc(-c3ccc([N+](=O)[O-])cc3)nc3ccccc23)cc1` was 97.6% (active); that for `COC(=O)c1ccc(COc2ccc(C(C)(C)C)cc2)o1` was 29.7%. With `O=C(CCC(=O)c1ccc(Cl)cc1)NCc1ccccc1`, the inhibition is 3.5%.

Regarding `Oc1ccc(N2CCN(Cc3nc4ccccc4[nH]3)CC2)cc1`, the inhibition is -15.2%. Then `CN(c1ccc(C(=O)N2CCCCC2)cc1)S(C)(=O)=O`, with 27%.

Take `Cn1c(CNC(=O)CCNC(=O)c2cccc(Br)c2)cc(=O)n(C)c1=O`: the inhibition was -19.2%.

Turning to `CCCN1CCN(CCCNC(=O)c2ccc(CS(=O)c3ccccc3C)o2)CC1` (stereo unspecified), the inhibition was 1.2%. Then `COC(=O)C1(C)NC(c2ccc(Cl)cc2)C2C(=O)N(c3ccccc3)C(=O)C21` (stereo unspecified), with -6.5%; and `CCn1c(SCC(=O)Nc2ccc(-c3nc4ccc(C)cc4s3)cc2)nnc1-c1ccccc1`, with 88.3% (active). Regarding `O=C(NCCc1ccc(Cl)cc1)c1ccc2nccnc2c1`, the inhibition is 6.7%. Regarding `CCN(CC)CCCN(Cc1cc2cc3c(cc2[nH]c1=O)OCO3)C(=S)NCCCN(C)C`, the inhibition is -12.7%.

As to `CCOC(=O)CN(C)Cc1cn[nH]c1-c1ccc2cc(OC)ccc2c1`, the inhibition is 4%.

As for `O=C(COCc1cc(-c2ccc3c(c2)OCO3)on1)Nc1cccnc1Cl`, the inhibition was 2.9%. With `CCOC(=O)c1ccc(NC(=O)CCS(=O)(=O)Cc2ccccc2)cc1`, the inhibition is 11.4%.

Regarding `COc1cccc(-c2nc(CS(=O)(=O)CC(=O)N3CCCCC3)c(C)o2)c1`, the inhibition was -1%. Turning to `O=C(NCCc1ccccc1)C1CC(=O)N(CCc2ccccc2)C1` (stereo unspecified), the inhibition was -8.3%. For the molecule `C/C(=N\NC(=O)C1CCCC1)c1ccc(Cl)cc1`, the inhibition is 3.5%. With `COc1ccc(NC(=O)c2cc3ccc4c5ccccc5[nH]c4c3cc2O)cc1`, the inhibition is 19.8%. Then `CCCCn1nc(NC(=O)CC(C)C)c2cc3cc(OC)ccc3nc21`, with 2.1%; and `COc1ccc(NC(=O)CSc2ccc3nnc(CCNC(=O)c4ccccc4)n3n2)cc1`, with -4.5%; and `CC(Cc1n[nH]c(=S)n1N)c1ccccc1` (stereo unspecified), with -2.8%. As to `COc1ccc(CN(C)Cc2c(O)ccc3ccccc23)cc1`, the inhibition was -9%.

With `COC(=O)c1ccc(COc2ccc(F)cc2)o1`, the inhibition was 27.9%. Then `Cc1ccc(Cn2c(N3CCNCC3)nc3c2c(=O)[nH]c(=O)n3C)cc1`, with 3.7%; and `O=C(CNS(=O)(=O)c1cccc(Br)c1)NCC1CCCCC1`, with 11.2%. In the case of `O=C(NCc1ccc(Cl)cc1)Nc1ccc(F)cc1`, the inhibition was 0.7%. Take `CCOC(=O)c1ccc(S(=O)(=O)Nc2ccc(N3CCOCC3)cc2)cc1`: the inhibition is -9%. Then `COc1ccc(Cn2c(-c3ccc(C)cc3)nc3c(c(=O)c4ccccc4n3C)c2=O)cc1`, with 85.9% (active); and `CCOc1ccc(S(=O)(=O)N2CCOCC2)cc1NC(=O)CSCC(=O)Nc1cccc(C)c1`, with -2.1%. Then `Cc1ccc(N(C(=O)c2snc(C(N)=O)c2N)C(CC(C)C)C(=O)NC2CCCC2)cc1` (stereo unspecified), with 0.9%; and `CCOc1ccc(NC(=O)CCC(=O)NNC(=O)c2ccccc2Cl)cc1`, with 2%; and `C[C@]1(CO)CCC[C@@]2(C)C1CC[C@@H](CO)[C@@H]2CCc1ccoc1` (stereo partly specified), with -0.3%. The value for `O=C(NC(=S)Nc1ccc(CN2CCCCC2)cc1)c1cccc(OCc2ccccc2)c1` was -29.4%. For the molecule `CCN(CC(=O)Nc1ccc2c(c1)OCCO2)C(=O)COc1ccc(C)cc1`, the inhibition is 7.4%. The value for `CC1(C)CC(NC(=S)Nc2ccc(S(N)(=O)=O)cc2)CC(C)(C)N1` was 58.2% (active); that for `Cc1c(C(=O)N2CCCCC2)c(S(=O)(=O)N2CCN(c3ccc(F)cc3)CC2)c(C)n1C` was -7%; that for `CC(NC(=O)C(=O)N1CCCCC1)C(c1cccs1)N1CCN(C)CC1` (stereo unspecified) was -4.5%.

In the case of `COc1ccc(C(CC(=O)Nc2ncccc2C)N2Cc3ccccc3C2=O)cc1` (stereo unspecified), the inhibition was -9.5%. Then `CCCCN(CCCC)CCNC(=O)CN1C(=O)COc2ccc(S(=O)(=O)N3CCOCC3)cc21`, with -18%; and `Cc1cc(NC(=O)CCCN2C(=O)/C(=C\c3cccs3)SC2=S)no1`, with -12%. The value for `Nc1nn2c(-c3ccccc3)cc(=O)[nH]c2c1N=Nc1ccc(Br)cc1` was 81.7% (active). The value for `Cc1cc(=O)oc2cc(OC(C)C(=O)NCCc3ccc(S(N)(=O)=O)cc3)ccc12` (stereo unspecified) was -4.7%; that for `CSc1ncc(C(=O)Nc2cc(C)ccc2C)c(C)n1` was -5.1%; that for `CCOc1cc(/C=C(\C#N)C(=O)Nc2ccccc2C(=O)O)ccc1OC(=O)c1ccc(C)cc1` was 87.8% (active). For the molecule `CN(C)c1ccc(NC(=O)CN2C3CCCC2CC(NC(=O)c2ccccc2)C3)cc1` (stereo unspecified), the inhibition was -12.8%. The value for `CCC(C)NC(=O)c1ccc(CSCc2ccc(Cl)cc2)o1` (stereo unspecified) was -3.4%; that for `Nc1cc(=O)[nH]c(SCCSc2ccc(F)cc2)n1` was -2.2%; that for `CN(C)CCN(CC1CCCN(Cc2ccccc2F)C1)C(=O)Cc1ccccc1F` (stereo unspecified) was -15.2%. With `Cc1nc2cc(NC(=O)c3ccc(Cl)cc3)ccc2n1C`, the inhibition was -9.5%.

Regarding `O=C(Nc1ccccc1F)N1CCc2ccccc2C1`, the inhibition is -0.6%. The value for `COc1ccccc1-c1csc(-n2ncc(C#N)c2N)n1` was 73.9% (active); that for `CCOc1ccc(CCNC(=O)CS(=O)Cc2nc(-c3ccc(OC)c(OC)c3)oc2C)cc1OCC` (stereo unspecified) was 8.4%. The value for `COc1ccc(C(=O)NCc2nnc(SCC(=O)Nc3cc(OC)ccc3OC)o2)cc1` was -6.8%.

As for `O=C(Nc1ccc(Br)cc1F)c1ccc2nsnc2c1`, the inhibition is 0.8%.

The record behind these values is PubChem BioAssay AID1878 (Sanford-Burnham Center for Chemical Genomics, 2009).
